Reference: PubChem BioAssay AID1626 (SRMLSC, 2009)
The whole screen tested about 220,000 compounds, of which about 2,000 (0.91%) were called active. About 2% were inconclusive and are not listed. Rule as the data show it: inconclusive = inhibition above about 80% without an active follow-up result; inactive = below that; test concentration not stated here. A selection follows. Potency and affinity values are given separately.

Test: M. tuberculosis H37Rv growth inhibitors, H37Rv strain (AID 1626);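 also: bacteria incubated seven days before Alamar blue readout; 0% = bacteria only wells and 100% = bacteria with antibiotic wells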
Details: stronger effect = higher value, concentration not given here

Row | SMILES | inhibition
1 | Cc1ccccc1C(=O)Nc1ccc(C(=O)N/N=C/c2ccc(O)c(Br)c2)cc1 | 6.55% (inactive)
2 | CCOC(=O)N1CCC(NC(=O)C2CCCN(C(=O)c3cc4sccc4n3C)C2)CC1 (stereo unspecified) | -2.27% (inactive)
3 | O=C(NCCN1CCN(c2ccccc2)CC1)c1cccn2c(=O)c3ccccc3nc12 | 5.61% (inactive)
4 | Cc1cc(Cl)n2nc(C)c(-c3ccc(Cl)cc3)c2n1 | 0.72% (inactive)
5 | COCCNc1cc(C)nc2c(-c3ccccc3OC)c(C)nn12 | -2.69% (inactive)
6 | Cc1cc(NCCC(C)C)n2nc(C)c(-c3ccccc3)c2n1 | 11.3% (inactive)
7 | COc1ccc(CCNc2cc(C)nc3c(-c4ccccc4)cnn23)cc1OC | 1.98% (inactive)
8 | CCOC(=O)c1ccc(NC(=O)C2CCN(C(=O)c3ccc(OC)c(OC)c3)CC2)cc1 | -6.93% (inactive)
9 | O=C(NC1=NCCCCC1)c1cccc2ccccc12 | -1.94% (inactive)
10 | COc1cccc(CNCCSc2nnnn2C)c1 | 6.16% (inactive)
11 | CCNC(=O)N1CCCC(C(=O)c2ccc3cc(OC)ccc3c2)C1 (stereo unspecified) | -5.17% (inactive)
12 | COC(=O)c1ccc(CSc2nnc3c(Cl)cc(Cl)cn23)o1 | -5.19% (inactive)
13 | CCc1ccc(NC(=O)N(Cc2ccco2)C(C)c2cccs2)cc1 (stereo unspecified) | 0.17% (inactive)
14 | CCN(CCCNC(=O)C1CCC(=O)N1C1CCCC1)c1cccc(C)c1 (stereo unspecified) | 0.34% (inactive)
15 | COc1ccc(OC(=O)c2c(C)nn(-c3ccccc3)c2C)cc1 | -12.3% (inactive)
16 | Cc1c(C(=O)Oc2cccc3ccccc23)cnn1-c1ccccc1 | 27.3% (inactive)
17 | NC(=O)CSc1nnnn1-c1ccc(OC(F)(F)F)cc1 | -7.21% (inactive)
18 | CCC1=CCN(CCc2c(C)[nH]c3ccccc23)CC1 | -0.79% (inactive)
19 | NNC(=S)Nc1c(Br)cc(F)cc1Br | -5.67% (inactive)
20 | CCOc1ccccc1C1N=C(c2ccc(OC)cc2)CC(c2ccccc2O)N1 (stereo unspecified) | 7.98% (inactive)
21 | Clc1ccc2nc(-c3ccc4c(c3)OCO4)cn2c1 | 4.92% (inactive)
22 | CCC1(C)N=C(c2ccc3c(c2)OCO3)CC(c2ccccc2O)N1 (stereo unspecified) | 14.6% (inactive)

Row | SMILES | inhibition
23 | COc1cccc(C2=NC(C)(C)NC(c3ccccc3O)C2)c1 (stereo unspecified) | 4.8% (inactive)
24 | CN1CCC(N(C)CC(=O)Nc2ccccc2N2CCOCC2)CC1 | 13.7% (inactive)
25 | O=C(NCCCO)NC(=S)c1cccc2ccccc12 | -0.39% (inactive)
26 | Cc1cc(NC(=O)CSc2nnc(Nc3ccccc3C)s2)no1 | -2.04% (inactive)
27 | Cc1cccc(Nc2nnc(SCC(=O)Nc3ccc(C(=O)O)cc3)s2)c1 | 13.8% (inactive)
28 | CCc1ccc(Nc2nnc(SCC(=O)Nc3ccc(C(=O)O)cc3)s2)cc1 | -5.8% (inactive)
29 | CCc1ccc(Nc2nnc(SCC(=O)NC(=O)c3cccn3C)s2)cc1 | 2.04% (inactive)
30 | CCc1ccccc1NC(=O)CN(C)C(=O)CSc1nnc(Nc2cccc(C)c2)s1 | 6.25% (inactive)
31 | Cc1ccc(C)c(SCC(=O)Nc2cccnc2Cl)c1 | 18.9% (inactive)
32 | CCOC(=O)c1cc2c(ccn2-c2ccc(F)cc2)n1CC(=O)N1CCN(C(=O)c2ccco2)CC1 | -1.91% (inactive)
33 | Clc1ccccc1CNC1CN2CCC1CC2 (stereo unspecified) | 5.7% (inactive)
34 | CCNc1ncnc2c1cnn2C | -10.7% (inactive)
35 | Cc1ccc(SCc2[nH]nc3c2C2(C(=O)Nc4ccc([N+](=O)[O-])cc42)C(C#N)=C(N)O3)cc1 (stereo unspecified) | -2.15% (inactive)
36 | COc1ccc(CNc2nc3ccccc3n2CCN2CCCCC2)cc1 | -0.5% (inactive)
37 | CCN(CC)c1ccc(CNc2nc3ccccc3n2CCN2CCOCC2)cc1 | 6.6% (inactive)
38 | Cc1ccc(S(=O)(=O)NCc2ccc(C(=O)N(C)CCC#N)cc2)cc1 | 4.15% (inactive)
39 | Cc1ccc(NC(=O)c2cnccn2)cc1 | 3.69% (inactive)
40 | O=C(Nc1ccc(Cl)c(C(F)(F)F)c1)c1ccco1 | 10.7% (inactive)
41 | O=C(CCNc1cccc(C(F)(F)F)c1)c1ccco1 | 53.5% (inactive)
42 | O=C(COC(=O)CCS(=O)(=O)c1ccc(Cl)cc1)NC1CCCCC1 | 0.69% (inactive)
43 | Cc1cc(NC(=O)CSc2nnc(-c3ccc(O)cc3)o2)no1 | -6.89% (inactive)
44 | CCOc1ccc(-c2nnc3ccc(SCC(=O)Nc4cc(C)on4)nn23)cc1 | 4.14% (inactive)

Row | SMILES | inhibition
45 | Cc1cc(NC(=O)CSc2nnc(COc3ccccc3)o2)no1 | 3.02% (inactive)
46 | O=C(CCSc1nnc(-c2ccc(O)cc2)o1)N1CCOCC1 | -1.1% (inactive)
47 | Cc1ccc(-c2nnc(SCCC(=O)N3CCOCC3)o2)cc1 | 77.5% (inactive)
48 | Cc1cc(NC(=O)CSc2nnc(Cc3ccccc3)o2)no1 | -8.58% (inactive)
49 | Cc1cc(NC(=O)CSc2nnc(-c3ccco3)o2)no1 | -3.8% (inactive)
50 | COc1cccc(-c2nnc(SCC(=O)Nc3cc(C)on3)n2C)c1 | -2.38% (inactive)
51 | COc1cc(OC)c(Nc2cc(C)nc3nc(C)nn23)cc1Cl | 10.9% (inactive)
52 | COc1ccccc1N1CCN(C(c2ccc(Cl)cc2)c2nnnn2C(C)(C)C)CC1 (stereo unspecified) | 3.99% (inactive)
53 | COc1ccc(-n2c(O)c(C=Nc3c(C)n(C)n(-c4ccccc4)c3=O)c(=O)[nH]c2=O)cc1 | 6.56% (inactive)
54 | CN(c1ccc(C(=O)N2CCN(Cc3ccc4c(c3)OCO4)CC2)cc1)S(=O)(=O)c1ccccc1 | 7.14% (inactive)
55 | O=C(Nc1cccc(NC(=S)NC(=O)c2cccs2)c1)c1ccccc1 | -2.28% (inactive)
56 | CSc1cccc(NC(=S)N(CCC(C)C)C2CCN(C(C)=O)CC2)c1 | -6.61% (inactive)
57 | CC(N)C(=O)c1ccco1 (stereo unspecified) | -3.4% (inactive)
58 | COc1ccccc1NC(=S)NNC(=O)c1cc(C)nn1C | -9.1% (inactive)
59 | COc1ccccc1-c1nnc(SCC(=O)Nc2c(Cl)cccc2Cl)o1 | -3.32% (inactive)
60 | COc1ccc(-c2nnc(SCC(=O)Nc3cc(F)ccc3C)o2)cc1 | -6.49% (inactive)
61 | Cc1ccc(NCc2nnc(SCC(=O)Nc3cc(C)on3)n2C)cc1 | -5.91% (inactive)
62 | Cc1cc(NC(=O)CSc2ccc3c(c2)OCCO3)no1 | -5.76% (inactive)
63 | COc1ccccc1-n1c(CNc2ccc(F)cc2)nnc1SCC(=O)Nc1cc(C)on1 | -4.09% (inactive)
64 | O=C(CSc1nnc(-c2ccc(O)cc2)o1)Nc1ccc2c(c1)OCCO2 | -0.38% (inactive)
65 | COc1ccc(-c2nnc(SCC(=O)Nc3nncs3)o2)cc1 | 1.2% (inactive)
66 | Cc1cc(NC(=O)CSc2nnc(-c3ccoc3C)o2)no1 | 4.02% (inactive)
